Screening data as filed in PubChem BioAssay.
Most compounds without a hit are left out; they make up all but 3.5% or so of the library.
FadD28 binding: inhibitors of FadD28 bisubstrate probe binding, primary screen, biochemical, fluorescence polarization, single point; Mycobacterium tuberculosis FadD28 fatty-acid-AMP ligase; inhibition, % at 12.5 µM; actives 0.22% (n = 360,000); in the data active = inhibition above about 8.5%, passing the limit was not always enough; inconclusive = no clear call, values can overlap the other calls
UGM FP inh: M. tuberculosis UGM enzyme inhibitors, primary screen, biochemical, fluorescence polarization, single point | inhibition, % at 10 µM | purified UGM, fluorescence polarization probe displacement | actives 0.06% (n = 320,000) | UDP-galactopyranose mutase (Mycobacterium tuberculosis (strain ATCC 25618 / H37Rv)), …; in the data active = inhibition above about 10%, passing the limit was not always enough; inconclusive = no clear call, values can overlap the other calls
GDH-TPI inh: GDH-TPI coupling enzyme inhibitors, primary screen, artefact control for M. tuberculosis FBA inhibitor project, biochemical, absorbance, full deck; GDH-TPI coupled enzyme counterscreen, NADH absorbance; inhibition, % at 4.8 µM; actives 1.2% (n = 360,000); AID 588335, 2011; in the data active = inhibition above about 30%
Rv3671c inh: Rv3671c serine protease inhibitors, primary screen, biochemical, fluorescence polarization, M. tuberculosis H37Rv; P9WHR9; inhibition, % at 5.96 µM; actives 0.048% (n = 320,000); AID 2606, 2010; in the data active = inhibition above about 38%;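 also: extracellular domain of Rv3671c used as enzyme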
FBA Mtb inh: Mtb FBA enzyme inhibitors, primary screen, biochemical, fluorescence, strain H37Rv. Fructose-bisphosphate aldolase (Mycobacterium tuberculosis (strain ATCC 25618 / H37Rv)), …. purified M. tuberculosis FBA, fluorescence read-out. AID 588726, 2011. inhibition, % at 1 µM. actives 2.3% (n = 360,000); in the data active = inhibition above about 27%
Target sequence (P9WQA3 whole entry, looked up): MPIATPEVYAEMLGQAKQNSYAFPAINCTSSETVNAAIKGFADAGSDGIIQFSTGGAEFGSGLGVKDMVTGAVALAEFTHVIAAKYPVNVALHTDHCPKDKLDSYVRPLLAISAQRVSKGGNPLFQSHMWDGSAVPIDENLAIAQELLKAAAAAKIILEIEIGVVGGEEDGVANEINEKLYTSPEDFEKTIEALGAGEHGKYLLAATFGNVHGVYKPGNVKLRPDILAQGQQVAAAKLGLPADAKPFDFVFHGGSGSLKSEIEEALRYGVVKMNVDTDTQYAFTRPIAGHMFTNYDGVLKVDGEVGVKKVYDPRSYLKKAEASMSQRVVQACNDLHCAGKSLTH
Mtb hypoxia rep: PubChem AID 1159583; actives 0.1% (n = 300,000); fluorescence inhibition, % (concentration not given with the values); M. tuberculosis hypoxia-regulated fluorescent reporter, fluorescence; in the data active = fluorescence inhibition mostly above about 23%, no sharp cut-off; inactive = mostly below about 17%
Hits are given with their value; - = inactive; ? = inconclusive; . = not tested or not shown; + = active, no number; ! = not confirmed by another sample.

SMILES | FadD28 binding | UGM FP inh | GDH-TPI inh | Rv3671c inh | FBA Mtb inh | Mtb hypoxia rep
COc1cc(CCCN2CCNCC2CC2CCCCC2)cc(OC)c1OC (configuration not stated) | . | . | . | . | . | -
COc1cc(-c2cc(-c3ccc(N)cc3)[nH]c(=O)c2C#N)cc(OC)c1OC | - | - | - | - | - | -
CCn1c(SCC(=O)NN=C/C=C/c2ccco2)nnc1-c1ccccc1 | . | . | . | . | . | -
COc1ccc(OC)c(C=NNC(=O)c2ccc(NS(=O)(=O)c3cccs3)cc2)c1 | - | - | 39 | - | - | -
OCCC1CC(O)C(O)[C@]2(OCc3ccccc32)O1 (some centres not stated) | . | . | . | . | . | -
CC#CC(CC)c1ccc2ccn(C)c2c1 (configuration not stated) | . | . | . | . | . | -
Cc1ccc2nc(-c3ccc(-c4ccccn4)s3)cn2c1 | - | - | - | - | + | -
COc1cc(/C=N/n2c(C3CCCCC3)n[nH]c2=S)cc(Br)c1O | - | - | 32 | - | - | .
Cc1ccc(SCc2c(C(=O)N/N=C/c3ccc(C)o3)nnn2-c2nonc2N)cc1 | - | . | 39 | . | - | .
CC(=O)Nc1cccc(-c2ccnc3c2CC(C(=O)Nc2ccc4c(c2)OCO4)O3)c1 (configuration not stated) | - | . | - | . | - | .
CC(C)C1Nc2c(O)cc(Cl)c([N+](=O)[O-])c2C2C=CCC21 (configuration not stated) | 25 | . | - | . | - | -
Cc1c(N2C(=O)CS/C2=N\N=C\c2ccc(Cl)cc2)c(=O)n(-c2ccccc2)n1C | - | - | - | - | - | .
C=CCNc1oc(-c2cccs2)nc1C#N | - | - | - | - | + | -
COC(=O)C1C[C@@]2(O)C(O)C(O)C(O)CC2N1CC1CCCCC1 (some centres not stated) | . | . | . | . | . | -
COc1c(N)c2ccccc2[nH]c1=O | - | - | - | - | - | .
O=C(Nc1nc2cc3c(cc2s1)OCCO3)c1cccc(N2C(=O)CCC2=O)c1 | - | - | 31 | - | - | -
CSc1ccc(C(c2c(C(=O)O)[nH]c3ccccc23)c2c(C(=O)O)[nH]c3ccccc23)cc1 | 38 | - | - | - | - | -
COC1OC2O[C@@]3(C)CCC4C(C)CCC(C1C)[C@@]24OO3 (some centres not stated) | . | . | . | . | . | 89.6
O=C(CC12CC3CC(CC(C3)C1)C2)NCC(=O)OCc1cc(=O)oc2ccc3ccccc3c12 | - | - | - | - | 36.0 | -
COc1ccc(NC(=O)CCC(=O)NN=Cc2ccncc2)cc1 | . | . | . | . | . | -
O=C(O)C1Nc2ccc(Br)cc2C2C=CCC12 (configuration not stated) | 27 | - | - | - | - | -
Cn1c(=O)c2c(ncn2Cc2ccc(Cl)cc2)n(C)c1=O | 16 | - | - | - | - | -
Cn1c2ccccc2c2c(C(=O)O)cn(C3CCCC3)c(=O)c21 | - | - | - | - | - | -
CCS(=O)(=O)Nc1ccc(C(=O)CC2(O)C(=O)Nc3ccccc32)cc1 (configuration not stated) | - | - | 39 | - | - | -
Cc1ccc(C)c(N(CC(=O)Nc2ccc(-c3nc4ccc(C)cc4s3)cc2)S(C)(=O)=O)c1 | - | - | - | - | - | -
SMILES | FadD28 binding | UGM FP inh | GDH-TPI inh | Rv3671c inh | FBA Mtb inh | Mtb hypoxia rep
Cn1c2ccccc2c(=O)c2ccc(F)cc21 | - | - | - | - | 191 | -
Cc1cc(C(=O)OCCO)c(C#N)c(N)n1 | - | - | - | - | 143 | -
CCOc1cc(C=NNC(=O)c2ccc(NC(=O)C(C)(C)C)cc2)ccc1OC(=O)c1ccc(OC)cc1 | . | . | . | . | . | -
COc1cccc(-n2c(SCC(=O)N3CCOCC3)nc3c([nH]c4ccccc43)c2=O)c1 | - | - | 33 | - | - | -
Cc1cc2[nH]c(=O)c(=O)[nH]c2cc1S(=O)(=O)NCC(C)c1ccccc1 (configuration not stated) | - | . | - | . | - | .
COCC(C)OC(=O)c1c(N)n(Cc2ccco2)c2nc3ccccc3nc12 (configuration not stated) | - | - | - | - | 130 | .
Cc1ccc(C(O)c2ncc(-c3ccc4ccccc4c3)[nH]2)c(C)c1 (configuration not stated) | - | . | - | . | - | .
CCOC1OC(C(=O)O)=CC(C(C)(C)C)C1CCCO (configuration not stated) | . | . | . | . | . | -
C/C(=N\NC(=O)c1cc(-c2cccnc2)nc2ccccc12)c1ccc(O)cc1O | - | - | 35 | - | - | .
Cc1cc(C(=O)NN=Cc2cc(C(C)(C)C)ccc2O)n[nH]1 | . | . | . | . | . | -
CCOC(=O)C(C)C(C)=NNC(=O)CCC(=O)Nc1cc(C)ccc1C (configuration not stated) | . | . | . | . | . | -
COc1ccc(-n2nc(C(=O)NCC(=O)NC3CCCC(C)C3C)c3ccccc3c2=O)c(OC)c1 (configuration not stated) | - | - | - | - | - | 35
COC(=O)Cn1c(=NC(=O)c2ccc(S(=O)(=O)N3CCOCC3)cc2)sc2cc(S(N)(=O)=O)ccc21 | - | - | 32.1 | - | - | -
O=C(NCCO)c1ccc2[nH]c3c(c2c1)CCCC3 | - | - | - | - | - | -
COC(=O)CCS(=O)(=O)c1nc(-c2ccccc2)cc(C(F)(F)F)n1 | - | - | - | - | - | -
C=C(C)Cn1c2ccc(NC(=O)NCCc3cccs3)cc2c(=O)n1C | - | . | - | . | 181.9 | .
Cc1c(C)c2ccc(O[C@@H]3O[C@H](CO)[C@@H](O)[C@H](O)[C@H]3O)c(C)c2oc1=O | - | - | - | . | - | -
CC(C)(C)OC(=O)CC1CC=CCC(CC(=O)NCCO)C(=O)NC(c2ccccc2)COC1=O (configuration not stated) | . | . | . | . | . | -
CCN(CC)CCNC(=O)c1cc2c(-c3ccc(Cl)cc3)nn(C)c2s1 | - | . | - | - | 136 | .
CCOC(=O)C(=CNc1ccc(C(F)(F)F)cc1Cl)C(=O)OCC | - | - | 36 | - | - | -
Nc1cc(S(=O)(=O)C(F)(F)F)ccc1C(=O)O | - | - | - | - | - | -
O=C(CCC(=O)N(CC(=O)NC1CCCCC1)Cc1ccccc1)Nc1ccccn1 | - | - | - | - | - | -
COc1ccc(/C=N/NC(=O)c2cc(C)oc2C)cc1OCc1ccccc1 | - | - | 32.4 | - | - | .
CCN(CC)c1ccc(C=Nc2ccc(C#N)cc2)c(O)c1 | - | - | 45 | - | - | .
COc1ccc(-c2cc(-c3ccco3)[nH]c(=O)c2C#N)cc1 | - | - | - | - | 123 | -
SMILES | FadD28 binding | UGM FP inh | GDH-TPI inh | Rv3671c inh | FBA Mtb inh | Mtb hypoxia rep
c1ccc(-c2cn(CC3CCC(Cn4cc(-c5ccccn5)nn4)O3)nn2)nc1 (configuration not stated) | . | . | . | . | . | -
COc1ccc(CCNC(=O)c2cc3c(=O)n4cccc(C)c4nc3n(Cc3ccco3)c2=N)cc1OC | - | - | - | - | - | .
COC(=O)C1=C(C)N(Cc2ccccc2)C(=O)NC1CCc1ccccc1 (configuration not stated) | . | . | . | . | . | -
CC(=O)CN1Cc2ccccc2C1=NC(=O)Nc1ccccc1 | . | . | . | . | . | -
COc1ccc(-c2nnn(CC(=O)c3c[nH]c4ccccc34)n2)cc1OC | 14.6 | - | - | - | - | -
CNC(=O)C1OC(n2cnc3c(NCc4cccc(I)c4)ncnc32)C(O)C1O (configuration not stated) | . | . | . | . | . | -
Cc1cc(NC(=O)CSc2nc(-c3cccs3)cc(C(F)(F)F)n2)no1 | - | - | - | - | - | -
